# Source: PubChem BioAssay (Tox21)
# “And” between values parts separate entries of the source, which are not always exact repeats. Equal entries are not always repeated. Inconclusive results are not listed. Entries that show only a call come without a potency. Where a structure was tested more than once in an assay, its records may differ in their call. The source made the active and inactive calls. The call rests on the fitted dose curve; in most records, active means well fitted curve in the direction sought with a large enough effect in the repeat runs; inconclusive means weak or mixed curves; inactive means no such curve, though single readings can be large; an effect the other way counts as inactive or inconclusive.
# Tests used:
# [1] = A CellTox Green Cytotoxicity Assay to monitor cytotoxicity in HEK293 cells - 40 hour (AID 1224871); conditions: CellTox Green fluorescence; series mostly up to 76.8 µM; further: nearly all actives have a fitted effect of over 45% in size
# In short: (§1)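 Fluorescence from a DNA-binding dye excluded by viable cells was measured repeatedly in the same HEK293 wells (600 cells/well) during continuous compound exposure at 37 C. Each assay gives one read point: 0, 8, 16, 24, 32 or 40 h.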
# [2] = qHTS RealTime-Glo MT Cell Viability Assay in HEK293 cells - 16 hour (AID 1224872); conditions: RealTime-Glo luminescence; series mostly up to 76.8 µM; further: nearly all actives have a fitted effect of over 50% in size
# In short: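 Homogeneous bioluminescent viability format in HEK293 cells (600 cells/well). Following 5 h at 37 C/5% CO2, 23 nL compound was pintooled; the signal was measured repeatedly during 40 h incubation.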
# [3] = qHTS RealTime-Glo MT Cell Viability Assay in HepG2 cells - 8 hour (AID 1224873); conditions: RealTime-Glo luminescence; series mostly up to 76.8 µM; further: nearly all actives have a fitted effect of over 55% in size
# In short: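 HepG2 cells mixed with RealTime-Glo MT reagents (NanoLuc plus cell-permeant prosubstrate) were seeded at 600 cells/well, incubated 5 h at 37 C/5% CO2, then pinned with compounds in DMSO; nonlytic luminescence tracked viability during 40 h treatment.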
# [4] = A CellTox Green Cytotoxicity Assay to monitor cytotoxicity in HEK293 cells - 24 hour (AID 1224875); conditions: CellTox Green fluorescence; series mostly up to 76.8 µM; further: nearly all actives have a fitted effect of over 45% in size
# In short: as §1
# [5] = A CellTox Green Cytotoxicity Assay to monitor cytotoxicity in HepG2 cells - 16 hour (AID 1224876); conditions: CellTox Green fluorescence; series mostly up to 76.8 µM; further: nearly all actives have a fitted effect of over 45% in size
# In short: (§2)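 Real-time cytotoxicity: fluorescence of a cell-impermeant cyanine dye binding DNA of dead HepG2 cells, measured repeatedly (0–40 h) during compound exposure at 37 C. Cells seeded 600/well with reagent, dosed after 5 h.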
# [6] = qHTS RealTime-Glo MT Cell Viability Assay in HepG2 cells - 32 hour (AID 1224877); conditions: RealTime-Glo luminescence; series mostly up to 76.8 µM; further: nearly all actives have a fitted effect of over 55% in size
# In short: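 Cell number in HepG2 cultures estimated from NanoLuc luminescence generated by metabolic reduction of a prosubstrate by living cells. The homogeneous, nonlytic format allowed repeated reads at 0, 8, 16, 24, 32 and 40 h of compound exposure.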
# [7] = A CellTox Green Cytotoxicity Assay to monitor cytotoxicity in HepG2 cells - 24 hour (AID 1224878); conditions: CellTox Green fluorescence; series mostly up to 76.8 µM; further: nearly all actives have a fitted effect of over 45% in size
# In short: as §2
# [8] = A CellTox Green Cytotoxicity Assay to monitor cytotoxicity in HepG2 cells - 40 hour (AID 1224879); conditions: CellTox Green fluorescence; series mostly up to 76.8 µM; further: nearly all actives have a fitted effect of over 40% in size
# In short: as §2
# [9] = qHTS RealTime-Glo MT Cell Viability Assay in HEK293 cells - 0 hour (AID 1224880); conditions: RealTime-Glo luminescence; series mostly up to 76.8 µM; further: nearly all actives have a fitted effect of over 45% in size
# In short: (§3)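 Luminescence, which tracks viable cell number through reduction of the prosubstrate to a NanoLuc substrate, was read over continuous 37 C culture. Cells (600/well) were premixed with reagent and rested 5 h before 23 nL of compound in DMSO was pinned.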
# [10] = qHTS RealTime-Glo MT Cell Viability Assay in HEK293 cells - 40 hour (AID 1224874); conditions: RealTime-Glo luminescence; max response: stronger effect = lower value; further: nearly all actives have a fitted effect of over 50% in size
# In short: as §3
# Potency means the concentration at half of the fitted maximal effect.
Structure (SMILES),Potency [1],Potency [2],Potency [3],Potency [4],Potency [5],Potency [6],Potency [7],Potency [8],Potency [9],Potency [10],max response [10]
O=C(N/N=C/c1ccccc1O)c1ccncc1,inactive,inactive,inactive,inactive,inactive,inactive,inactive,inactive,inactive,–,–
O=c1[nH]sc2ccccc12,54.9 µM (active),38.9 µM (active),34.7 µM (active),–,34.7 µM (active),21.9 µM (active),38.9 µM (active),21.9 µM (active),inactive,30.9 µM (active),–
O=C(OCC1CO1)C1CCCCC1C(=O)OCC1CO1 (stereo not given),inactive,inactive,inactive,inactive,inactive,inactive,inactive,inactive,inactive,–,–
CCCCC(CC)COP(=O)(O)OCC(CC)CCCC (stereo not given),43.6 µM (active),inactive,inactive,43.6 µM (active),inactive,inactive,49.1 µM (active) and inactive,54.9 µM (active),inactive,–,–
Cc1cc(O)c(C(C)(C)C)cc1C(C)(C)C,24.5 µM (active),19.5 µM (active),38.9 µM (active),24.5 µM (active),21.9 µM (active),43.6 µM (active),21.9 µM (active),24.5 µM (active),inactive,–,–
CCOC(=O)/C=C(C)/C=C/C=C(C)/C=C/c1c(C)cc(OC)c(C)c1C,inactive,inactive,inactive,inactive,–,inactive,inactive,inactive,–,–,–
C[C@H]1[C@H]2CC[C@H]3[C@@H]4CC=C5C[C@@H](N(C)C)CC[C@]5(C)[C@H]4CC[C@]23CN1C,inactive,inactive,inactive,inactive,–,inactive,–,inactive,inactive,–,–
C[C@H](CCC(=O)O)[C@H]1CC[C@H]2[C@@H]3CC[C@@H]4C[C@H](O)CC[C@]4(C)[C@H]3CC[C@]12C,inactive,inactive,inactive,inactive,–,inactive,–,–,inactive,–,-16.2% (inactive) and -15.3% (inactive)
CNc1ccc(O)cc1,9.75 µM (active),13.8 µM (active),48.9 µM (active),–,–,–,–,48.9 µM (active),17.3 µM (active),12.3 µM (active),–
NC(=NCCCCCCN=C(N)/N=C(\N)Nc1ccc(Cl)cc1)/N=C(\N)Nc1ccc(Cl)cc1,15.8 µM (active) [middle of 4 runs],19.8 µM (active) [middle of 4 runs],48.7 µM (active) and 44.4 µM (active) and inactive,24.4 µM (active) [middle of 4 runs],–,–,21.8 µM (active) [middle of 4 runs],–,inactive,6.88 µM (active) [middle of 5 runs],–
CCCC(C)c1ccccc1O (stereo not given),49 µM (active),inactive,inactive,–,–,inactive,–,–,inactive,–,-11.1% (inactive)
C=CC(=O)OCC(CO)(COC(=O)C=C)COC(=O)C=C,2.76 µM (active) and 9.77 µM (active),5.51 µM (active),–,43.6 µM (active),inactive,12.3 µM (active) and 17.4 µM (active),9.81 µM (active),11 µM (active) and 24.5 µM (active),inactive,3.48 µM (active),–
O=C(NO)C1(NS(=O)(=O)c2ccc(Oc3ccc(F)cc3)cc2)CCOCC1,inactive,inactive,inactive,inactive,inactive,inactive,inactive,inactive,–,–,–
C=C(C)C(=O)OCC[N+](C)(C)C,inactive,inactive,inactive,–,inactive,inactive,inactive,inactive,inactive,–,-0.113% (inactive)
O=S1(=O)CC(Cl)(Cl)C(Cl)(Cl)C1,1.95 µM (active),4.9 µM (active),8.71 µM (active),–,11 µM (active),6.16 µM (active),9.77 µM (active),6.92 µM (active),inactive,–,–
O=C(Nc1cccc(Cl)c1)OCC#CCCl,43.6 µM (active),54.9 µM (active),43.6 µM (active),inactive,–,43.6 µM (active),–,–,inactive,49 µM (active),–
CCCCCCCCCCCC(=O)NCCCN(C)C,49 µM (active),49 µM (active),–,54.9 µM (active),43.6 µM (active),38.9 µM (active),34.7 µM (active),30.9 µM (active),–,34.7 µM (active),–
CCN(CC)CCNC(=O)c1c(C)[nH]c(/C=C2\C(=O)Nc3ccc(F)cc32)c1C,23.9 µM (active),10.7 µM (active),–,23.9 µM (active),21.3 µM (active),19 µM (active),19 µM (active),9.52 µM (active),inactive,8.49 µM (active),–

Structure (SMILES),Potency [1],Potency [2],Potency [3],Potency [4],Potency [5],Potency [6],Potency [7],Potency [8],Potency [9],Potency [10],max response [10]
O=c1cccccc1O,inactive,inactive,inactive,inactive,inactive,inactive,inactive,inactive,inactive,–,–
CCc1cc(Cc2cc(CC)cc(C(C)(C)C)c2O)c(O)c(C(C)(C)C)c1,54.9 µM (active),13.8 µM (active),49 µM (active),–,–,49 µM (active),–,–,–,21.9 µM (active),–
C=CC(=O)OCCn1c(=O)n(CCOC(=O)C=C)c(=O)n(CCOC(=O)C=C)c1=O,21.9 µM (active),11 µM (active),–,49 µM (active),49 µM (active),24.5 µM (active),49 µM (active),21.9 µM (active),inactive,11 µM (active),–
CS(=O)(=O)CCNCc1ccc(-c2ccc3ncnc(Nc4ccc(OCc5cccc(F)c5)c(Cl)c4)c3c2)o1,inactive,19 µM (active),23.9 µM (active),inactive,–,–,–,–,0.674 µM (active),–,–
N=C1N=C(N)c2cc3ccccc3cc21,54.9 µM (active),27.5 µM (active),–,54.9 µM (active),43.6 µM (active),24.5 µM (active),24.5 µM (active),24.5 µM (active),–,32.1 µM (active),–
C[n+]1ccn(Cc2ccccc2)c1,inactive,inactive,inactive,inactive,inactive,inactive,inactive,inactive,inactive,–,–
Clc1ccccc1C(c1ccccc1)(c1ccccc1)n1ccnc1,43.6 µM (active) and inactive,27.5 µM (active),27.5 µM (active) and inactive,–,38.9 µM (active) and inactive,24.5 µM (active) and inactive,21.9 µM (active) and inactive,21.9 µM (active) and inactive,–,19.5 µM (active) and 6.74 µM (active),–
CCN(CCC#N)c1ccc(N=Nc2c(Cl)cc([N+](=O)[O-])cc2Cl)cc1,inactive,inactive,–,inactive,inactive,–,inactive,inactive,inactive,–,-15.8% (inactive)
CCCN(CCC)C(=O)C(CCC(=O)OCCCN1CCN(CCOC(=O)Cc2c(C)n(C(=O)c3ccc(Cl)cc3)c3ccc(OC)cc23)CC1)NC(=O)c1ccccc1 (stereo not given),inactive,21.3 µM (active),–,inactive,23.9 µM (active),–,23.9 µM (active),23.9 µM (active),inactive,–,–
CC1=C(/C=C/C(C)=C/C=C/C(C)=C/C=O)C(C)(C)CCC1,38.7 µM (active),19.4 µM (active),–,38.7 µM (active),–,–,54.6 µM (active),48.7 µM (active),inactive,19.4 µM (active),–
O=C(NOCC1CC1)c1ccc(F)c(F)c1Nc1ccc(I)cc1Cl,inactive,–,inactive,inactive,inactive,–,0.0425 µM (active),0.107 µM (active),16.9 µM (active),23.9 µM (active),–
CCOC(=O)c1nc(C(Cl)(Cl)Cl)n(-c2ccc(Cl)cc2Cl)n1,inactive,inactive,–,inactive,inactive,–,inactive,inactive,inactive,–,-11.5% (inactive)
Cc1ccc2oc(CN(Cc3ccccc3)C(=O)Nc3c(F)cc(F)cc3F)c(-c3ccc(Cl)cc3)c2c1,inactive,inactive,–,inactive,inactive,–,inactive,inactive,inactive,–,-18.1% (inactive)
CCOc1nc2cccc(C(=O)OC(C)OC(=O)OC3CCCCC3)c2n1Cc1ccc(-c2ccccc2-c2nn[nH]n2)cc1 (stereo not given),30.9 µM (active),11 µM (active),–,34.6 µM (active),–,–,43.6 µM (active),43.6 µM (active),–,–,–
On1ccccc1=S,1.09 µM (active),3.85 µM (active),–,–,1.93 µM (active),0.485 µM (active),0.432 µM (active),0.385 µM (active),inactive,3.85 µM (active),–
OCCCCCCCCCCCCBr,inactive,–,inactive,inactive,inactive,inactive,inactive,11.1 µM (active),inactive,11.1 µM (active),–
Cc1cc2c(cc1C(F)(F)F)N(C(=O)Nc1ccc(Oc3cccnc3C)nc1)CC2,inactive,–,inactive,inactive,inactive,–,–,–,inactive,5.58 µM (active),–
